Data as given in PubChem BioAssay (Tox21).
Results filed as inconclusive are left out. Where a call stands in place of a potency, no number is given. Activity calls are given as the source filed them. The call rests on the fitted dose curve; in most records, active means well fitted inhibition curve with a large enough effect in the repeat runs; inconclusive means weak or mixed curves, or effect the other way; inactive means no such curve, though single readings can be large or run the other way.

Target: Androgen receptor (Homo sapiens) (UniProt P10275)
Experiment: qHTS assay to identify small molecule antagonists of the androgen receptor (AR) signaling pathway using the MDA cell line (AID 743042; further: nearly all actives have a fitted effect of over 55% in size)
Settings: MDA-kb2 AR-luc, MMTV luciferase, R1881 antagonist, 16 h; series mostly up to 70.3 µM
Procedure, shortened: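 Antagonist mode: compounds plus R1881 agonist added to MDA-kb2 AR-luc cells, incubated 16 h at 37C. Luciferase reporter luminescence quantified, with multiplexed CellTiter-Fluor readout for cell viability.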
Potency means the concentration at half of the fitted maximal effect.

Androgen receptor (Homo sapiens), sequence (P10275 whole entry, looked up): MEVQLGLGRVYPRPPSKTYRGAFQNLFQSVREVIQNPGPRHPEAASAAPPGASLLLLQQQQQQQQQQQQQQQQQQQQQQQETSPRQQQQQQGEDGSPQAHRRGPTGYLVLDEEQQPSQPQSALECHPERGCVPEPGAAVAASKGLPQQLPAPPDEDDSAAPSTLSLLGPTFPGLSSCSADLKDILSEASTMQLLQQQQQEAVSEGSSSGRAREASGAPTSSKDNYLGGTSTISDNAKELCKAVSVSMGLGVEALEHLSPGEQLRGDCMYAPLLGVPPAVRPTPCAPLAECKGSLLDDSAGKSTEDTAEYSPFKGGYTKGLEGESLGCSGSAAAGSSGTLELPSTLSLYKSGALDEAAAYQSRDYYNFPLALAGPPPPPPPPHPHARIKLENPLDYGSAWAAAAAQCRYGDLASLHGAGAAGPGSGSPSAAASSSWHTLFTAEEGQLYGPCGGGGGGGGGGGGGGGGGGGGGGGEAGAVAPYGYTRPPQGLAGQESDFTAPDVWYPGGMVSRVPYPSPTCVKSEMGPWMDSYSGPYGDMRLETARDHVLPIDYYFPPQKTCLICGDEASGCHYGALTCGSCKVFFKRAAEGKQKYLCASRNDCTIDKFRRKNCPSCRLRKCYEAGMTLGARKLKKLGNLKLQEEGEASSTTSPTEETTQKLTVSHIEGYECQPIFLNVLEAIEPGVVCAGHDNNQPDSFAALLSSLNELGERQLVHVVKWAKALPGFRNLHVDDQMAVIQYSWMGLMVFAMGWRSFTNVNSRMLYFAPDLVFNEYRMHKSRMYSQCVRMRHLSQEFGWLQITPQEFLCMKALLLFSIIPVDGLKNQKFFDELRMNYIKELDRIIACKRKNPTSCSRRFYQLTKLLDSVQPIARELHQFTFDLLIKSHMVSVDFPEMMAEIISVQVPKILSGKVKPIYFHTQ

Structure (SMILES) | Potency
O=C(O)COC(=O)Cc1ccccc1Nc1c(Cl)cccc1Cl | inactive
Cc1cc(C)c(S(=O)(=O)O)cc1N=Nc1cc(S(=O)(=O)O)c2ccccc2c1O | inactive
CCOc1nc2cccc(C(=O)O)c2n1Cc1ccc(-c2ccccc2-c2nn[nH]n2)cc1 | inactive
NC(N)=NN=C(/C=C/c1ccc([N+](=O)[O-])o1)/C=C/c1ccc([N+](=O)[O-])o1 | 5.96 µM (active)
N[C@H]1C(O)O[C@H](CO)[C@H](O)[C@@H]1O (stereo partly specified) | inactive
NC(=S)N/N=C/c1cccnc1 | inactive
